{
  "source": "PubChem BioAssay AID1626",
  "about": "(SRMLSC, 2009)",
  "note": "Several values for one entry are separate records, joined by “and”; a condition that tells them apart may be missing. Identical values can stand only once. The whole screen tested about 220,000 compounds, of which about 2,000 (0.91%) were called active. Roughly 2% stayed inconclusive and do not appear here. Not all results are given here. Measured potencies and affinities stand elsewhere. A number with no mark means an inactive call. No stated cut-off is given here; in the data, inconclusive means inhibition above about 80% without an active follow-up result; inactive means below that; test concentration not stated here.",
  "data": [
    {"test": "M. tuberculosis H37Rv growth inhibitors, H37Rv strain (AID 1626);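 further: bacteria incubated seven days before Alamar blue readout; 0% = bacteria only wells and 100% = bacteria with antibiotic wells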", "settings": "hits give high values, concentration not given here", "values": [
      {"compound": "O=C(NNc1ccc(-c2csnn2)cc1)c1cc(Cl)cc(Cl)c1", "inhibition": "27.1%"},
      {"compound": "CCCCC1=CC2=C(c3ccco3)C(=O)C(C)(OC(=O)c3ccc(OC)cc3)C(=O)C2=CN1CCCOC(C)C", "note": "(centres undefined)", "inhibition": "-5.76%"},
      {"compound": "CC(=O)OC(C(=O)N1CCOCC1)c1c(F)cccc1F", "note": "(centres undefined)", "inhibition": "-0.03%"},
      {"compound": "O=C(CCCNC(=O)/C(=C\\c1ccc(F)cc1)NC(=O)c1ccccc1)OCc1ccccc1", "inhibition": "1.82%"},
      {"compound": "O=C(CCCNC(=O)/C(=C/c1ccc(Br)cc1)NC(=O)c1ccccc1)OCc1ccccc1", "inhibition": "1.44%"},
      {"compound": "Cc1ccc(C(=O)N/C(=C\\c2ccccc2)C(=O)OCc2ccccc2)cc1", "inhibition": "12.7%"},
      {"compound": "O=C(CNC(=O)c1ccc(-c2ccccc2)cc1)OCc1ccc(Br)cc1", "inhibition": "6.21%"},
      {"compound": "COc1ccc(-c2cn3cc(C(F)(F)F)cc(Cl)c3n2)cc1", "inhibition": "65.8%"},
      {"compound": "CCCc1cc(C(N)=O)c(NC(C)=O)s1", "inhibition": "2.59%"},
      {"compound": "O=C(c1cc(-c2ccccc2)on1)N1CCc2ccccc2C1", "inhibition": "-6.16%"},
      {"compound": "CCOc1ccc(C2c3c(oc4cc(C)c(C)cc4c3=O)C(=O)N2CCCN2CCOCC2)cc1", "note": "(centres undefined)", "inhibition": "-8.64%"},
      {"compound": "CCOC(=O)C1CCN(Cc2nnnn2CCc2ccccc2)CC1", "inhibition": "-3.91%"},
      {"compound": "Nc1nc2nccc(-c3ccco3)n2n1", "inhibition": "-5.94%"},
      {"compound": "CC(C)OC(=O)C(C)Nc1n[nH]c(=S)[nH]c1=O", "note": "(centres undefined)", "inhibition": "-1.15%"},
      {"compound": "COc1ccc(OC)c(-n2c(-c3ccc(S(C)(=O)=O)cc3)cc(C=O)c2C)c1", "inhibition": "-4.11%"},
      {"compound": "Cc1nc(NCCCn2ccnc2)c2ccccc2n1", "inhibition": "-2.03%"},
      {"compound": "c1cncc(-c2nc(NCCCn3ccnc3)c3ccccc3n2)c1", "inhibition": "1.38%"},
      {"compound": "Cc1nc(NCCCn2ccnc2)c2oc3ccccc3c2n1", "inhibition": "7.2%"},
      {"compound": "CCc1nc(NCCCn2ccnc2)c2oc3ccccc3c2n1", "inhibition": "-11.5%"},
      {"compound": "c1ccc(-c2oc3ncnc(NCCCN4CCOCC4)c3c2-c2ccccc2)cc1", "inhibition": "-8.09%"},
      {"compound": "c1ccc(-c2c(-c3ccccc3)n(Cc3ccco3)c3ncnc(NCCCn4ccnc4)c23)cc1", "inhibition": "25.2%"},
      {"compound": "CCOC(=O)c1cnn(CCOC(=O)c2cccs2)c1NC(=O)c1cccs1", "inhibition": "7.28%"},
      {"compound": "COC(=O)c1ccc(CSc2nnc(Nc3ccc(C)cc3)s2)o1", "inhibition": "-4.05%"},
      {"compound": "Cc1c(Br)c([N+](=O)[O-])nn1CC(=O)c1ccccc1", "inhibition": "0.16%"},
      {"compound": "Cc1ccccc1CNC(=O)CCc1ccccc1", "inhibition": "-2.14%"},
      {"compound": "CCc1ccc(Oc2ncnc(N)c2[N+](=O)[O-])cc1", "inhibition": "-1.27%"},
      {"compound": "NC(=O)c1cc2n(n1)C(C(F)(F)F)CC(c1ccco1)N2", "note": "(centres undefined)", "inhibition": "-17%"},
      {"compound": "Cc1ccc2nc3c(nc2c1)-c1ccccc1C3=O", "inhibition": "-8.47%"},
      {"compound": "Cc1ccc2nc(-c3ccccc3)c(-c3ccccc3)nc2c1", "inhibition": "1.48%"},
      {"compound": "O=C(CN1CCN(S(=O)(=O)c2ccccc2)CC1)Nc1ccc2c(c1)OCO2", "inhibition": "-8.01%"},
      {"compound": "Nc1ncccc1OCc1cccc(C(F)(F)F)c1", "inhibition": "16.6%"},
      {"compound": "COc1ccc2nc(C(F)(F)Cl)c(C#N)c(N)c2c1", "inhibition": "-0.68%"},
      {"compound": "O=C(O)c1ccc(/C=C/c2ccc3cccc(O)c3n2)cc1", "inhibition": "74.2%"},
      {"compound": "O/N=C/c1ccc2cccc(O)c2n1", "inhibition": "3.62%"},
      {"compound": "COc1ccc(C(=O)N/N=C/c2ccc3cccc(O)c3n2)cc1", "inhibition": "64.5%"},
      {"compound": "O=C(Cc1ccccc1)N/N=C/c1ccc2cccc(O)c2n1", "inhibition": "22.8%"},
      {"compound": "COc1cc2c(cc1NC(=O)C(C)Sc1ccc(C)cc1)oc1ccccc12", "note": "(centres undefined)", "inhibition": "9.39%"},
      {"compound": "CCOC(=O)CON1C(=O)C(=O)N(OCC(=O)OCC)[C@H]2CCCC[C@H]21", "inhibition": "2.73%"},
      {"compound": "COc1ccc(-c2[nH]ncc2CN2CCSCC2)c(OC)c1", "inhibition": "-1.11%"},
      {"compound": "COc1ccc(-n2c(SCC(=O)Nc3ccccc3)nc3c(c2=O)SCC3)cc1", "inhibition": "6.14%"},
      {"compound": "CCCC(CCC)C(=O)Nc1ccncc1", "inhibition": "-10.4%"},
      {"compound": "CCCCCCOc1ccc(/C(N)=N/O)cc1", "inhibition": "5.99%"},
      {"compound": "C=CCC(=O)OCCCCCCOc1ccc(C(=O)O)cc1", "inhibition": "-13.9%"},
      {"compound": "CC1(C)Cc2c(c(=S)nc(-c3ccccc3)n2CCO)CO1", "inhibition": "7.44%"},
      {"compound": "O=C(O)Cc1sc(NCc2ccco2)nc1-c1ccccc1", "inhibition": "8.81%"},
      {"compound": "O=C(Nc1ccc(S(=O)(=O)Nc2nccs2)cc1)C1CC(=O)N(c2ccccc2)C1", "note": "(centres undefined)", "inhibition": "-6.74%"},
      {"compound": "COc1ccc(Br)cc1/C=N/NC(=O)c1ccco1", "inhibition": "-2.04%"},
      {"compound": "Cc1ccc(CNC(=O)C(=O)Nc2nccs2)cc1", "inhibition": "10.4%"},
      {"compound": "O=C(NCc1ccc(Cl)cc1)C(=O)Nc1nccs1", "inhibition": "1.96%"},
      {"compound": "CC(/C=C\\c1ccccc1)=C/C(=O)O", "inhibition": "2.72%"},
      {"compound": "O=C(/C=C/c1ccc(Br)cc1)NC(=O)c1ccccc1O", "inhibition": "5.02%"},
      {"compound": "O=C(/C=C/c1cccnc1)c1ccc(NC(=O)c2cccc(Br)c2)cc1", "inhibition": "8.79%"},
      {"compound": "CC(/C=C\\c1cccnc1)=C/C(=O)O", "inhibition": "1.6% and 0.21%"},
      {"compound": "Cc1cccc(NC(=O)c2cccnc2)c1", "inhibition": "1.57%"},
      {"compound": "O=C(O)/C=C/c1cccnc1", "inhibition": "-0.59%"},
      {"compound": "O=C(O)CCC(=O)/C=C/c1ccccc1", "inhibition": "-6.33%"},
      {"compound": "O=C(/C=C/c1ccccc1)NC(=O)c1ccccc1O", "inhibition": "-10.8%"},
      {"compound": "CCC/C=N/NC(=O)c1cc(Br)ccc1O", "inhibition": "-8.13%"},
      {"compound": "COc1cccc(-c2nc(N3CCN(c4ccccc4)CC3)c3ccccc3n2)c1O", "inhibition": "-0.61%"},
      {"compound": "CN1C=CC=C/C1=C1\\SC(=S)N(CC(=O)O)C1=O", "inhibition": "-3.47%"},
      {"compound": "Cc1cccc(Cc2nnc(CCC(=O)NCc3ccncc3C)o2)c1", "inhibition": "-3.05%"},
      {"compound": "O=C(C1=NN[C@@H]2C(=O)N(c3cccc(C(F)(F)F)c3)C(=O)[C@H]12)c1cnccn1", "inhibition": "-13.3%"},
      {"compound": "S=C1NC(c2cccs2)=CC(c2ccc(Br)cc2)N1", "note": "(centres undefined)", "inhibition": "12.7%"},
      {"compound": "COc1ccc(CC(=O)OCC(=O)Nc2cccc(Cl)c2)cc1", "inhibition": "-0.87%"}
    ]}
  ]
}
